High-throughput results from PubChem.
Sampled rows, rich in hits. Any-hit rate of the full collection: about 9.4%.
SMN2 splice enh – increases expression of the SMN2 splice variant; HEK293 SMN2-luciferase splicing reporter, luminescence, 30-36 h; AID 1458; Potency, µM (series often up to 46.1 µM), inactives show top-dose activity change, positive = activation, actives largely listed as activators; 210,000 tested, 2.8% active; also: % of control where 0% means no effect; nearly all actives have a fitted effect of over 55% in size
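qHTS luciferase splicing reporter: luminescence rises when SMN2 exon 7 is included in transfected HEK293 cells. Compound exposure lasted 30-36 h at 37C, with 4.5 mM final sodium butyrate as control, followed by a ONE-Glo read.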
ELG1 repair inh – blocks ELG1-dependent DNA repair in HEK293T cells; HEK293T ELG1-luciferase reporter, luminescence, 16 h; DNA damage induced by 5-fluorouridine; Potency, µM (titrated, usually from 46.1 µM), inactives show at the highest dose activity change, negative = inhibition, actives largely listed as inhibitors; 330,000 tested, 2.3% active; AID 504467; also: % is scaled to controls: 0 for no effect and ±100 for the full control effect; nearly all actives have a fitted effect of over 55% in size
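Luminescence from the luciferase reporter, measured 30 min after ONE-Glo reagent at room temperature, was the read-out. Beforehand, 2,000 cells per well were exposed for 16 hr at 37 °C to 5-fluorouridine together with compound or vehicle.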
ELG1 genotox – genotoxicity induction in ELG1-luciferase HEK293T cells. Potency, µM (highest dose often 46 µM), for inactives: at the highest dose activity change, positive = activation, usual class: activators. HEK293T ELG1-luciferase reporter, luminescence, 16 h. 330,000 tested, 1.3% active; also: % of control where 0% means no effect; nearly all actives have a fitted effect of over 60% in size
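ELG1-luciferase HEK293T cells, 2,000/well; compound pinned in; 16 hr, 37 °C, 5% CO2; ONE-Glo, 30 min RT; luminescence on CCD imager.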
Rab9 prom act – activators of Rab9 promoter; Huh7 Rab9 promoter-luciferase reporter, luminescence, 24 h; Potency, µM (series often up to 9.22 µM), without a hit: top-dose activation, negative = inhibition, hits mostly activators; 320,000 tested, 2.8% active; AID 485297; also: % of control where 0% means no effect; nearly all actives have a fitted effect of over 60% in size
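Measured in stably transfected Huh7 cells bearing a Rab9 promoter–luciferase construct: 24 h compound treatment at 37 °C, followed by luminescence detection.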
FLuc modulator – counter-screen for miR-21 project: firefly luciferase inhibitors or activators | Potency, µM (doses to about 57.5 µM), for the others: at the top dose activity change, negative = inhibition, hits mostly inhibitors | P08659 | purified FLuc, Km substrates, luminescence inhibition | 360,000 tested, 6.9% active;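 also: plate controls were vehicle for no effect and reference inhibitor for full effect; nearly all actives have a fitted effect of over 55% in size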
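Purified P. pyralis luciferase, 10 nM final, with Km-level 10 uM D-luciferin and 10 uM ATP in 50 mM Tris acetate pH 7.5, 10 mM Mg acetate, 0.01% Tween-20, 0.05% BSA; 6-point qHTS titration about 60 µM downward; luminescence read.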
NPC1 prom act – NPC1 promoter activation; Huh7 NPC1 promoter luciferase reporter, 24 h; Potency, µM (highest dose often 9.22 µM), inactives show at the top dose activation, actives largely listed as activators; 320,000 tested, 2.4% active; AID 485313; also: % of control where 0% means no effect; nearly all actives have a fitted effect of over 60% in size
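Cells: Huh7 expressing luciferase under the NPC1 promoter, 1500/well. Seeded 2 h, compound added, incubated 24 h at 37 °C. Luciferase reagent, 10 min ambient, then luminescence.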
ELG1 FLuc counter – luciferase inhibition in cell-free luciferin readout for ELG1 hits | shares compounds with ELG1 repair inh | cell-free firefly luciferase luminescence counter-screen, ViewLux | Potency, µM (top dose mostly 46.1 µM), without a hit: at the top dose activity change, negative = inhibition, hits mostly inhibitors | 350 tested, 3% active | AID 624247; also: % is scaled to controls: 0 for no effect and ±100 for the full control effect
ELG1 Luc conf – confirmation of human ELG1-dependent DNA repair inhibitors; shares compounds with ELG1 repair inh; HEK293T ELG1-luciferase levels, luminescence; cells co-treated with 5-fluorouridine; Potency, µM (titrated, usually from 46.1 µM), for the others: at the top dose activity change, negative = inhibition, most hits filed as inhibitors; 670 tested, 68% active; AID 624248; also: % is scaled to controls: 0 for no effect and ±100 for the full control effect; nearly all actives have a fitted effect of over 55% in size
ELG1 MMS Luc – MMS-stimulated human ELG1 repair inhibition, confirmed | shares compounds with ELG1 repair inh | HEK293T luciferase-tagged ELG1 level, MMS stimulated | Potency, µM (top dose mostly 46.1 µM), for the others: at the top dose activity change, negative = inhibition, hits mostly inhibitors | 670 tested, 53% active | AID 624249; also: % is scaled to controls: 0 for no effect and ±100 for the full control effect; nearly all actives have a fitted effect of over 60% in size
ELG1 5FU viab – confirmation of ELG1 repair inhibitors: viability with 5FU. AID 624250. 670 tested, under 10 active. cell viability with 5-FU, ELG1-dependent repair. Potency, µM (titrated, usually from 46.1 µM), without a hit: top-dose activity change, negative = viability loss, most hits filed as cytotoxic. shares compounds with ELG1 repair inh;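 also: ELG1-luc HEK293T cells cotreated with 5-fluorouridine at 10 µM final; viability measured 16 h after compound addition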
ELG1 MMS viab – confirmation of ELG1 repair inhibitors: viability with MMS; AID 624251; 670 tested, 33% active; shares compounds with ELG1 repair inh; Cell viability with MMS, ELG1-dependent DNA repair; Potency, µM (highest dose often 46.1 µM), for the others: top-dose activity change, negative = viability loss, actives largely listed as cytotoxic;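 also: ELG1-luc HEK293T cells co-treated with 10 µM MMS; viability read 16 h after compound addition; % is scaled to controls: 0 for no effect and ±100 for the full control effect; nearly all actives have a fitted effect of over 60% in size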
ELG1 unstim viab – unstimulated viability counter-screen for ELG1 repair hits | shares compounds with ELG1 repair inh | cell viability counter-screen, unstimulated, luminescence | Potency, µM (titrated, usually from 45.9 µM), without a hit: at the highest dose activity change, negative = loss of viability, hits mostly cytotoxic | 900 tested, 8% active | AID 624252;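 also: compound exposure lasted 16 hours before reading; % is scaled to controls: 0 for no effect and ±100 for the full control effect; nearly all actives have a fitted effect of over 55% in size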
FLuc enzyme – firefly luciferase inhibition counter-screen. shares compounds with ELG1 repair inh. purified firefly luciferase, luminescence counter-screen. AID 624253. Potency, µM (doses to about 57.5 µM), for the others: at the top dose activity, negative = inhibition, actives largely listed as inhibitors. 350 tested, 10% active; also: % is scaled to controls: 0 for no effect and ±100 for the full control effect
An asterisk follows results filed as active; ? = inconclusive; / = not tested or not shown. Calls follow the shape of the dose curve; as a rule, active = well fitted curve in the direction sought with a large enough effect; inconclusive = small, poorly fitted or top-dose-only effect, or another doubt; inactive = no such curve, though single readings can be large; an effect the other way counts as inactive or inconclusive. Potency is read from the fitted curve at half-maximal effect.

SMILES | SMN2 splice enh | ELG1 repair inh | ELG1 genotox | Rab9 prom act | FLuc modulator | NPC1 prom act | ELG1 unstim viab | others
CCOc1cc(/C=N/NC(=O)c2ccncc2)ccc1OS(C)(=O)=O | 8.2% | 5.5% | 0.4% | -5.2% | 1.7% | 0.8% | /
CCn1cc(C(=O)Nc2ccc3c(c2)OCCO3)c2cc(OC)c(OC)cc2c1=O | -8.5% | 5.8µM* | -6.3% | -11.5% | -10.5% | -2.9% | ? | ELG1 FLuc counter=26.8%;ELG1 Luc conf=7.06µM*;ELG1 MMS Luc=?;ELG1 5FU viab=?;ELG1 MMS viab=?;FLuc enzyme=-10.0%
Cc1ccc(C(=O)NN=CC(=O)c2ccccc2)c(C)c1 | / | ? | 2.31µM* | / | / | / | -18.7%
COc1ccccc1CNc1ncnc2c1c(-c1ccccc1)cn2-c1ccc(Br)cc1 | / | / | / | / | 1.7% | / | /
Cc1c(C(=O)NCc2ccco2)oc2ccc(S(=O)(=O)N3CCC4(CC3)OCCO4)cc12 | -14.1% | 3.26µM* | -7.0% | -5.3% | -2.2% | -4.9% | ? | ELG1 FLuc counter=62.7%;ELG1 Luc conf=4.45µM*;ELG1 MMS Luc=-11.8%;ELG1 5FU viab=?;ELG1 MMS viab=-10.6%;FLuc enzyme=0.0%
O=C(c1cc2ccccc2[nH]1)c1cc2cc(O)ccc2[nH]1 | / | / | / | / | / | / | -0.7%
COc1ccc2c(Sc3ccc(Cl)cc3)c(C(=O)N3CCCCC3)[nH]c2c1 | / | / | / | / | -9.4% | / | /
COc1cc2c(C(=O)Nc3ccccc3F)cn(C)c(=O)c2cc1OC | / | 4.7% | -1.3% | 2.7% | 2.7% | -2.7% | -1.0% | ELG1 FLuc counter=5.8%;ELG1 Luc conf=17.7µM*;ELG1 MMS Luc=2.6%;ELG1 5FU viab=?;ELG1 MMS viab=?;FLuc enzyme=4.0%
COc1ccc(OC)c(NC(=O)N2CCC(CN3CCCCC3)CC2)c1 | / | / | / | / | 0.4% | / | /
COc1cccc2c1C(=O)/C(=C\c1ccc(N(C)C)cc1)C2 | / | / | / | / | / | / | ?
Cc1ccc(C(=O)Cn2c3c(sc2=N)CCCC3)cc1 | 0.501µM* | / | / | / | / | / | ? | ELG1 FLuc counter=-1.8%;FLuc enzyme=0.092µM*
O=C(CCn1c(=O)c2ccccc2n(CC(=O)Nc2ccc(F)cc2)c1=O)NCCc1ccccc1 | -4.2% | / | / | / | -0.8% | / | /
CCOC(=O)c1sc(N(Cc2ccccc2)C(=O)COC(=O)c2ccc(O)cc2)nc1C | -91.6% | 1.3µM* | -13.2% | 12.3% | -2.0% | 3.5% | ? | ELG1 Luc conf=1.99µM*;ELG1 MMS Luc=0.705µM*;ELG1 5FU viab=-14.7%;ELG1 MMS viab=0.791µM*
COc1ccccc1S(=O)(=O)Cc1ccc(C(=O)N2CCCC2)o1 | 8.0% | 1.3% | -0.1% | 5.6% | 1.1% | 0.7% | /
Cc1ccnc(NC(=O)C(C)n2cc([N+](=O)[O-])cn2)c1 (centres undefined) | 13.4% | ? | -3.4% | -1.3% | -4.0% | -3.6% | /
CCOc1ccc(-n2cc(C(=O)Nc3cccc(OC)c3)c3cc(OC)c(OC)cc3c2=O)cc1 | -6.1% | ? | -6.6% | -2.3% | -0.7% | -1.3% | -20.5% | ELG1 FLuc counter=-8.3%;ELG1 Luc conf=11.2µM*;ELG1 MMS Luc=25µM*;ELG1 5FU viab=?;ELG1 MMS viab=-0.7%;FLuc enzyme=-6.3%
CC(C)Oc1ccccc1-c1nc(SCC(=O)c2ccc(F)cc2)n[nH]1 | 0.3% | / | / | / | -12.8% | / | /
CCOc1ccccc1NC(=O)C(CC(C)C)NS(=O)(=O)c1ccc2c(c1)CCN2C(C)=O (centres undefined) | 5.2% | / | / | / | -7.7% | / | /
COc1ccc(CNC(=O)Cn2c(=O)nc(-c3ccccc3F)c3cc(Cl)ccc32)cc1 | / | / | / | / | 6.1% | / | /
COc1ccc(C(=O)c2cn(Cc3ccc(F)cc3)c3c(F)cc(F)cc3c2=O)cc1 | 2.6% | / | / | / | -0.3% | / | /
CC(/C=C/c1ccc2c(c1)OCO2)=N\NC(=O)c1cccc([N+](=O)[O-])c1 | -23.1% | ? | 2.8% | -6.2% | -8.3% | 1.2% | /
O=C(CCCc1ccccc1)N=C1SC2CS(=O)(=O)CC2N1c1ccccc1F (centres undefined) | / | 15.6% | -0.8% | -3.7% | 3.8% | -4.6% | /
COc1cccc(N2CC(NS(=O)(=O)c3cccnc3)CC2=O)c1 (centres undefined) | / | 4.11µM* | -2.6% | 5.0% | -14.2% | -1.0% | 10.4% | ELG1 Luc conf=27.1%;ELG1 MMS Luc=11.0%;ELG1 5FU viab=4.0%;ELG1 MMS viab=?
COc1ccc(N(C(=O)c2ccc(C(C)(C)C)cc2)S(=O)(=O)c2ccc(Cl)cc2)cc1 | -35.7% | / | / | / | 0.5% | / | /
Cc1nc(NC(=O)c2c(-c3ccccc3Cl)noc2C)sc1C | / | 2.91µM* | -8.4% | -6.1% | -3.9% | 1.5% | -16.0% | ELG1 Luc conf=?;ELG1 MMS Luc=0.499µM*;ELG1 5FU viab=?;ELG1 MMS viab=6.0%
CCN1C(=O)c2cccc3c(NC(=O)c4cccc(N5C(=O)CCC5=O)c4)ccc1c23 | -2.5% | 3.6% | 16.6% | 2.8% | -7.1% | 3.0% | /
